High-throughput results deposited in PubChem BioAssay by National Center for Advancing Translational Sciences (NCATS).
PI5P4Ka inh: PI5P4K alpha (human) kinase inhibition | max response, % | AID 652105 | PI5P4Kalpha enzyme, ADP-Glo luminescence, 60 min; stronger effect = lower value | actives 1.2% (n = 330,000); active = max response of -50% or lower; inconclusive = between -30% and -50%; inactive = -30% or higher; also: value at the top dose of about 77 µM; % is scaled to controls: 0 for no effect and ±100 for the full control effect
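PI5P4Kalpha ADP-Glo assay; 5 microM ATP final; 60 min RT reaction; HEPES pH 7.4/EGTA/CHAPS, 5% DMSO; controls lacking substrate or enzyme; luminescent end-point.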
BAZ2B inh: blocks human BAZ2B; AlphaScreen BAZ2B-H3K14Ac peptide displacement; Q9UIF8; Potency, µM (titrated, usually from 114 µM), without a hit: at the top dose activity change, negative = inhibition, actives largely listed as inhibitors; AID 504333; actives 4.4% (n = 360,000); also: potency is read from the fitted curve at half-maximal effect; % is scaled to controls: 0 for no effect and ±100 for the full control effect; nearly all actives have a fitted effect of over 60% in size
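Complex of BAZ2B and biotin-H3K14Ac (50 nM apiece) forms over 30 min at RT, then faces library compounds up to 110 uM for another 30 min; AlphaScreen beads added, 20 min dark incubation, luminescence read.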
G9a block: inhibitors of human histone lysine methyltransferase G9a | Potency, µM (doses to about 102 µM), without a hit: top-dose activity, negative = inhibition, hits mostly inhibitors | actives 8.8% (n = 350,000) | G9a H3K9 monomethylation, AlphaScreen, 2 h | AID 504332 | Q96KQ7; also: potency is read from the fitted curve at half-maximal effect; % is scaled to controls: 0 for no effect and ±100 for the full control effect; nearly all actives have a fitted effect of over 75% in size
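AlphaScreen read-out: biotin-H3K9 peptide (500 nM) methylation by 20 nM enzyme with 20 uM SAM, 2 h at room temperature after 15 min compound preincubation; anti-monomethyl H3K9 antibody plus donor/acceptor beads, 10 min dark.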
JMJD2A Tudor inh: inhibitors of human JMJD2A Tudor domain; O75164; AlphaScreen JMJD2A-Tudor / H3K4me3 peptide binding; Potency, µM (doses to about 114 µM), inactives show at the top dose activity change, negative = inhibition, most hits filed as inhibitors; actives 4.4% (n = 390,000); AID 504339; also: potency is read from the fitted curve at half-maximal effect; % is scaled to controls: 0 for no effect and ±100 for the full control effect; nearly all actives have a fitted effect of over 50% in size
Target sequence (O75164 whole entry, looked up, the tested form may be a part): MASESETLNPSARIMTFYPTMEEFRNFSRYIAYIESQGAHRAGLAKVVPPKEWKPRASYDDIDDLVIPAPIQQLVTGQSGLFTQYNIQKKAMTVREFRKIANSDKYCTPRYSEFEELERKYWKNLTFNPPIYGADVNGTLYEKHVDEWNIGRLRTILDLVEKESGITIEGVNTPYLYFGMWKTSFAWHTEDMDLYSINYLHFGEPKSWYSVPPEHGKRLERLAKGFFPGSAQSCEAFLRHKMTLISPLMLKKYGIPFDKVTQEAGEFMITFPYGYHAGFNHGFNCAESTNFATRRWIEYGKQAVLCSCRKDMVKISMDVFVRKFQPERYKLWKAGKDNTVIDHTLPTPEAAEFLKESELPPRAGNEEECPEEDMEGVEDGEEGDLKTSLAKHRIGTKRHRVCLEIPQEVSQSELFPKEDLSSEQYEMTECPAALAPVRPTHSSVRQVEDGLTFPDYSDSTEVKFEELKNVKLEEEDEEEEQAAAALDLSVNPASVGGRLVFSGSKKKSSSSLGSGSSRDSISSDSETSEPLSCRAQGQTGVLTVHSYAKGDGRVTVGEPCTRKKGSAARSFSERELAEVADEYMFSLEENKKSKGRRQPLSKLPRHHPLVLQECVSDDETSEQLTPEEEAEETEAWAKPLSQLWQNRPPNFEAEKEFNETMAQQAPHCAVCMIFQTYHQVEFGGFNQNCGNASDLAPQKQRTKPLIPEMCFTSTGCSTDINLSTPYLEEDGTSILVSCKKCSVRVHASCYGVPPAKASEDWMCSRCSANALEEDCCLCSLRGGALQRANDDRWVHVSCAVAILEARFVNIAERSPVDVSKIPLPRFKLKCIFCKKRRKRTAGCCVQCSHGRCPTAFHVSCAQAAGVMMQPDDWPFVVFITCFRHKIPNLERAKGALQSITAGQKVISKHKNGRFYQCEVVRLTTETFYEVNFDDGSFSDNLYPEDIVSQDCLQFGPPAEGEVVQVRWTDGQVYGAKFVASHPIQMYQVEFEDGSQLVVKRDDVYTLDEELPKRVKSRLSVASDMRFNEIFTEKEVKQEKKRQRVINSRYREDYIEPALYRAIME
L3MBTL1 block: L3MBTL1 (human) inhibition; Q9Y468; AlphaScreen L3MBTL1–H3K9me1 peptide binding; Potency, µM (titrated, usually from 57.1 µM), for the others: at the highest dose activity, negative = inhibition, usual class: inhibitors; actives 0.66% (n = 230,000); also: potency is read from the fitted curve at half-maximal effect; % is scaled to controls: 0 for no effect and ±100 for the full control effect; nearly all actives have a fitted effect of over 60% in size
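AlphaScreen assay: L3MBTL1 (50 nM final) was preincubated 30 min at room temperature with biotinylated H3(1-15)K9me1 peptide (75 nM final), then 30 min with library compounds; streptavidin donor and nickel chelate acceptor beads (10 ug/mL final) added, 30 min dark.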
HP1b chromo inh: HP1-beta chromodomain-methylated histone interaction inhibition | AlphaScreen HP1-beta / biotin-H3K9me3 peptide binding | actives 0.56% (n = 390,000) | Potency, µM (highest dose often 114 µM), for inactives: at the top dose activity change, negative = inhibition, most hits filed as inhibitors | P83916; also: potency is read from the fitted curve at half-maximal effect; nearly all actives have a fitted effect of over 70% in size
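AlphaScreen: HP1-beta (50 nM) preformed 30 min with biotin-H3(1-18)K9me3 peptide (50 nM) in PBS pH 7.4, 0.01% Tween-20. Compound added for 30 min at RT, then streptavidin donor/nickel chelate acceptor beads (10 ug/mL) for 30 min.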
Active calls of the source: *; ? = inconclusive; · = no result shown; [ ] = remark or other dose. An excerpt weighted towards active compounds, which were near 11% of everything screened. Unless noted, calls follow the shape of the dose curve; as a rule, active = well fitted inhibition curve with a large enough effect; inconclusive = small, poorly fitted or top-dose-only effect; inactive = no such curve, though single readings can be large or run the other way.

SMILES	PI5P4Ka inh	BAZ2B inh	G9a block	JMJD2A Tudor inh	L3MBTL1 block	HP1b chromo inh
N#CCSc1ccccc1NC(=O)CN1C(=O)C2CC=CCC2C1=O (stereo unspecified)	-16	11%	45µM*	-16%	-6%	10%
COc1ccc(C(CNS(=O)(=O)c2ccccc2)N2CCN(C)CC2)cc1 (stereo unspecified)	0	-6%	-50%	-8%	-3%	28%
Clc1cccc(Nc2ncnc3c2nc2n3CCCCC2)c1	·	-5%	-34%[59 µM]	-16%	·	25%
C#CCOCCOCCOCCNc1nc(N2CCN(C(=O)CCCCCCCCCCNC(=O)[C@@H](CCC(=O)O)n3cc(CCCCCN)nn3)CC2)nc(N2CCN(C(=O)CCCCCCCCCCNC(=O)[C@H]([C@@H](C)CC)n3cc(CCCCCN)nn3)CC2)n1	?	56µM*	11%[2.33 µM]	?	-11%	0%
O=C(CSc1ccc2nnc(-c3cccnc3)n2n1)NCC1CCCO1 (stereo unspecified)	-4	1%	?	-4%	30%	55%
NS(=O)(=O)c1ccc(NC(=S)NC(=O)/C=C/c2cccs2)cc1	6	-3%	3%	4%	-8%	19%
Cc1ccc(N=C2C(=O)Nc3ccccc32)cc1	5	-15%	11%	-14%	·	17%
COC(=O)c1cc2sccc2n1CC(=O)Nc1cc(Cl)ccc1OC	·	0%	-19%[59 µM]	5%	·	24%
CC[N+]1=C(C)C(C)(C)c2cc(C)ccc21	-4	45µM*	?	-4%[11.4 µM]	·	-2%
Cc1cccc(OC(C)C(=O)Nc2nc(-c3ccncc3)cs2)c1 (stereo unspecified)	0	5%	35µM*	-5%	1%	22%
CCOc1ccccc1CNC(=O)CCCN1C(=O)COc2ccc(C)cc21	·	-5%	1%[59 µM]	-16%	·	24%
COc1ccccc1N1CCN(CC(O)COc2ccc(C)cc2C(C)(C)C)CC1 (stereo unspecified)	·	32µM*	14µM*	?	·	?
Cc1c(C)c2cc3c(c(C)c2oc1=O)OCN(CCc1ccc(F)cc1)C3	·	0%	12%[59 µM]	-11%	·	30%
Cc1ccc(N=C2C(=O)Nc3ccccc32)cc1C	3	-1%	20%[0.501 µM]	-20%	-1%[2.29 µM]	-4%
CCc1ccc(NC(=O)c2cnn3c(C)cc(C)nc23)cc1	·	·	·	-9%	·	·
Cc1ccccc1CSc1nc2c(sc3ccccc32)c(=O)n1CCCC(=O)NCCCOC(C)C	·	-12%	2%[59 µM]	-2%	·	45%
Cc1ccc(S(=O)(=O)Nc2ccccc2)cc1[N+](=O)[O-]	0	·	·	-22%	·	24%
Cc1cccc(NC(=O)c2sc3nc4c(c(-c5cccs5)c3c2N)CN(C)CC4)c1	-24	?	45µM*	?	·	-18%
COc1cc(C2C(=O)N(C3CCCCCC3)CC(=O)N2CCc2ccccc2)ccc1OC(C)C (stereo unspecified)	·	-3%	-4%[59 µM]	-11%	·	35%
Cc1cccc(OCCNc2cc(N3CCN(C)CC3)ccc2[N+](=O)[O-])c1	-2	?	17%[59 µM]	40µM*	-11%	50µM*
COc1ccccc1CNC(=O)CN1C(=O)CCn2nc(-c3ccccc3)cc21	·	1%[57.1 µM]	-31%[59 µM]	-27%	·	-9%
c1ccc(CSc2ncn[nH]2)nc1	-1	-27%	45µM*	-7%	1%	0%
COc1ccc(CCN(C)Cc2c(O)ccc3cc(Br)ccc23)cc1OC	-4	-37%	25µM*	-25%	·	30%
Cc1ccc(NS(=O)(=O)c2cc([N+](=O)[O-])ccc2NNC(=S)Nc2cc(C)ccc2C)c(C)c1	-20	32µM*	2.5µM*	40µM*	?	?
CCN1C(=NCCN2CCOCC2)N[C@@H](CCc2ccccc2)C(C(=O)OC)=C1C	·	-10%	5%[12.7 µM]	·	·	·
SMILES	PI5P4Ka inh	BAZ2B inh	G9a block	JMJD2A Tudor inh	L3MBTL1 block	HP1b chromo inh
CN(C)c1ccc(/C=N/n2c(-c3ccccc3Br)n[nH]c2=S)cc1	-15	?	0.71µM*	14µM*	·	-19%
Clc1ccccc1-c1nn2c(Cn3cnc4ccccc43)nnc2s1	-20	-8%	2.8µM*	-18%	5%	?
CC1CCN(S(=O)(=O)c2ccc3c(ccn3CC(=O)NCc3ccc(N(C)C)cc3)c2)CC1	·	?	-18%[59 µM]	?	·	15%
COc1cc(NC(=O)N2CCN(c3cc(-c4noc(C)n4)ccc3C)CC2)cc(OC)c1OC	·	-6%	14%[59 µM]	-17%	·	11%[57 µM]
O=C(/C=C/c1cccs1)NC(=S)Nc1ccc(C(=O)O)cc1	-72*	-28%	?	-31%	0%	22%
COc1ccc(CNCc2cccc3ccccc23)cc1	4	?	·	18µM*	5%	?
NC(=O)c1ccccc1NC(=O)CSc1cn[nH]n1	7	9%	-5%[59 µM]	4%	·	31%
CN1CCc2nc3ccccc3c(C(=O)OCC(=O)N(CCC#N)c3ccccc3)c2C1	-18	?	22µM*	-13%	-8%	29%
COc1ccc(N2CCN(C(=O)Cn3cnc4sc(C)c(S(=O)(=O)N5CCC(C)CC5)c4c3=O)CC2)cc1	·	-37%	?	?	·	3%
Cc1cc(C)c(S(=O)(=O)Nc2nnc(C3CCCCC3)s2)c(C)c1	5	-38%	71µM*	-5%	·	17%
Cc1ccc(S(=O)(=O)c2cn(Cc3cccc(F)c3)c3cc(N4CCCC4)c(F)cc3c2=O)cc1	·	2%	6%[59 µM]	6%	·	30%
COc1ccc(N2Cc3cccc(C(=O)Nc4ccc(Cl)cc4)c3C2=O)cc1	·	?	-34%[59 µM]	-35%	·	10%
Cc1c(N=NC2=C(O)CC(C)(C)CC2=O)cc2c(c1[N+](=O)[O-])C(C)(C)CC2(C)C	23	?	?	22µM*	·	?
COc1ccc(NC(=O)C2CCN(S(C)(=O)=O)CC2)c(OC)c1	-1	-12%	89µM*	-14%	0%	38%
CCOC(=O)c1c(CSc2ccccc2)n(C)c2ccc(O)c(CN3CCOCC3)c12	3	35µM*	40µM*	-34%	-27%	8%
COc1ccc([C@H]2Oc3cc(O)cc(O)c3C(=O)C2[C@@H]2C(=O)c3c(O)cc(O)cc3O[C@@H]2c2ccc(OC)cc2)cc1 (stereo partly specified)	-58*	-30%	2%[59 µM]	?	·	-16%
COc1ccc(C2C=C(c3ccccc3)Nc3nc(NC(=O)/C=C/c4ccc(Cl)cc4)nn32)cc1 (stereo unspecified)	·	-2%	?	6%	·	35%
C#CCOCCOCCOCCNc1nc(N2CCN(C(=O)[C@H](CC(N)=O)n3cc([C@@H](N)C(C)C)nn3)CC2)nc(N2CCN(C(=O)[C@H](CC(N)=O)n3cc([C@@H](N)C(C)C)nn3)CC2)n1	-6	·	·	25µM*	-8%	37%
Cn1cccc1C(=O)C(=O)Nc1ccc(Cl)cc1	0	-31%	34%[0.501 µM]	-3%[11.4 µM]	-3%	-2%
CCCCOc1ccc(S(=O)(=O)Nc2ccc(-c3ccc(N4CCCCC4)nn3)cc2)cc1	·	-30%	-17%[59 µM]	-15%	·	-11%[57 µM]
COc1ccc(NC(=O)C(C)n2nc(-c3cc(C)ccc3C)c3c(c2=O)CCCC3)cc1 (stereo unspecified)	·	-30%	-32%[59 µM]	-30%	·	11%
COc1ccc(/C=N/Nc2nc(NCc3ccco3)nc(Nc3ccc(OC)cc3)n2)cc1	3	?	-13%[59 µM]	-35%	-23%	11%
Cc1[nH]c2ccccc2c1/C=N/NC(N)=S	2	-34%	-26%[59 µM]	-25%	-17%	1%
O=C(O)c1ccc2c(c1)C1C=CCC1C(c1ccncc1)N2 (stereo unspecified)	-4	56µM*	?	-3%	·	27%
